Some test systems named below: NCI-H23 lung; NCI-H226 lung; NCI-H322M lung; HOP-62 NSCLC; NCI-H460 lung; HOP-92 NSCLC; NCI-H522 lung; A549/ATCC NSCLC; 786-0 renal; COLO 205 colon; DU-145 prostate; K-562 leukemia; MALME-3M melanoma; MDA-MB-231 breast; RXF 393 renal; SF-268 CNS; SF-295 CNS; SF-539 CNS; UACC-257 melanoma; M14 melanoma.
Assay in all cases: NCI-60 one-dose screen, 48 h (100 = growth as untreated, 0 = no growth, -100 = all killed)
What all share (conditions): 10 µM unless noted

6 molecules from PubChem BioAssay (NCI) can be followed below.

The panel holds about 83,000 compounds, 20% with a hit somewhere; the sample as a whole holds those more often.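 48-hour exposure, single concentration, 96-well plates; percent growth endpoint where 0 means no net growth. Active: below 10.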 A number with no mark means an inactive call. Activity calls are given as the source filed them.

With `Cn1c(SCC(=O)c2ccc(Br)cc2)nc2ccccc2c1=O`, the growth is 85.3% in the assay on NCI-H23 lung; 90.7% with NCI-H226 lung; 95.8% in the assay with NCI-H322M lung; 105% in the assay on HOP-62 NSCLC; 102% in the assay on NCI-H460 lung; 91.3% in the assay with HOP-92 NSCLC. The growth is 86.4% in the assay with NCI-H522 lung; 96.3% in the assay on A549/ATCC NSCLC; 91.2% in the assay with 786-0 renal; 121% with COLO 205 colon; 97.8% in the assay on DU-145 prostate; 85.2% with K-562 leukemia. For the same molecule, the growth is 111% in the assay with MALME-3M melanoma; 94.9% in the assay on MDA-MB-231 breast; 115% with RXF 393 renal; 97.5% with SF-268 CNS; 97.6% in the assay on SF-295 CNS; 97.3% in the assay on SF-539 CNS. Besides, the growth in the assay on UACC-257 melanoma was 108%; in the assay on M14 melanoma, 96.6%.
As to `O=C1[C@@H]2Cc3c([nH]c4ccccc34)[C@@H](c3ccc(Cl)cc3)N2C(=O)CN1C1CCN(Cc2c(F)cccc2F)CC1`, the growth with NCI-H23 lung was 48.8%; in the assay with NCI-H226 lung, 60.6%; with NCI-H322M lung, 66.2%; in the assay on HOP-62 NSCLC, 54.1%; in the assay with NCI-H460 lung, 22.5%; with HOP-92 NSCLC, -0.363% (active). Also, the growth was 36.7% with NCI-H522 lung; 31.6% in the assay with A549/ATCC NSCLC; 45.2% with 786-0 renal; 7.17% (active) with COLO 205 colon; 49.2% in the assay with DU-145 prostate; 16.8% with K-562 leukemia. Moreover, the growth was 88.8% with MALME-3M melanoma; 66.4% in the assay on MDA-MB-231 breast; 44.4% in the assay with RXF 393 renal; 39.2% in the assay with SF-268 CNS; 41.4% in the assay on SF-295 CNS; 60.9% with SF-539 CNS. The values for the growth with UACC-257 melanoma and in the assay with M14 melanoma were 51.1% and 14.4%, respectively.
As to `O=C1c2ccccc2C23C(=C(c4cncnc4)c4ccccc42)CCCN13` (stereo not given), the growth was 102% in the assay on NCI-H23 lung; 97.4% in the assay with NCI-H226 lung; 107% in the assay on NCI-H322M lung; 108% in the assay on HOP-62 NSCLC; 104% in the assay on NCI-H460 lung; 90.9% in the assay with HOP-92 NSCLC. Also, the growth with NCI-H522 lung was 92.6%; with A549/ATCC NSCLC, 98.9%; with 786-0 renal it was 96.8%; in the assay with COLO 205 colon it was 121%; with DU-145 prostate, 101%; in the assay on K-562 leukemia, 102%. Also, the growth in the assay with MALME-3M melanoma was 94.7%; with MDA-MB-231 breast it was 101%; with RXF 393 renal, 104%; in the assay on SF-268 CNS it was 91.6%; with SF-295 CNS, 95.9%; in the assay on SF-539 CNS, 102%. Further, the growth was 108% in the assay on UACC-257 melanoma and 98.6% with M14 melanoma.
`CC[C@H](CC[C@@H](C)[C@H]1CC[C@H]2[C@@H]3CC(=O)C4=CC(=O)/C(=C/c5ccc([N+](=O)[O-])cc5)C[C@]4(C)[C@H]3CC[C@]12C)C(C)C`: the growth was 103% in the assay on NCI-H23 lung; 103% in the assay with NCI-H226 lung; 103% in the assay on NCI-H322M lung; 104% with HOP-62 NSCLC; 106% with NCI-H460 lung; 114% in the assay with HOP-92 NSCLC. Also, the growth in the assay with NCI-H522 lung is 97.4%; with A549/ATCC NSCLC it was 99%; in the assay on 786-0 renal, 99%; in the assay with COLO 205 colon it was 118%; in the assay on DU-145 prostate, 104%; in the assay on K-562 leukemia, 81.4%. Also, the growth with MALME-3M melanoma was 101%; in the assay on MDA-MB-231 breast, 98.2%; in the assay on RXF 393 renal, 120%; in the assay with SF-268 CNS, 108%; with SF-295 CNS it was 97.1%; in the assay with SF-539 CNS, 97.3%. The values for the growth in the assay on UACC-257 melanoma and with M14 melanoma were 110% and 89.7%, respectively.
With `CCOC(=O)c1cnc2c(-c3ccc(Cl)c(Cl)c3)cnn2c1`, the growth was 82% with NCI-H23 lung; 80.1% in the assay on NCI-H226 lung; 90.8% with NCI-H322M lung; 69.1% with HOP-62 NSCLC; 99.7% in the assay on NCI-H460 lung; 39.9% in the assay on HOP-92 NSCLC. Moreover, the growth with NCI-H522 lung was 66.9%; in the assay with A549/ATCC NSCLC, 96.4%; with 786-0 renal it was 90.8%; in the assay with COLO 205 colon, 76.8%; with DU-145 prostate, 104%; in the assay with K-562 leukemia it was 21.7%. Further, the growth in the assay on MALME-3M melanoma is 75.7%; in the assay with MDA-MB-231 breast it was 81.5%; in the assay with RXF 393 renal, 79.7%; in the assay with SF-268 CNS, 92.7%; in the assay on SF-295 CNS, 82.9%; in the assay on SF-539 CNS it was 85.9%. Further, the growth in the assay with UACC-257 melanoma was 81.9%; in the assay with M14 melanoma, 60%.
On to `Brc1cc(-c2cc(-c3ccc4c(c3)OC=CO4)[nH]n2)cs1`, for which the growth with NCI-H23 lung was 79.3%; in the assay on NCI-H226 lung, 92%; in the assay on NCI-H322M lung, 91.4%; in the assay on HOP-62 NSCLC, 84.7%; in the assay with NCI-H460 lung, 97.8%; in the assay with HOP-92 NSCLC, 101%. The growth in the assay with NCI-H522 lung is 81.3%; in the assay on A549/ATCC NSCLC it was 93.9%; in the assay with 786-0 renal, 106%; with COLO 205 colon, 98.5%; in the assay on DU-145 prostate, 95.9%; in the assay with K-562 leukemia, 41.3%. The growth in the assay with MALME-3M melanoma is 64%; in the assay with MDA-MB-231 breast, 81.2%; in the assay on RXF 393 renal, 93.7%; with SF-268 CNS it was 90.1%; in the assay on SF-295 CNS, 79.1%; in the assay on SF-539 CNS, 85.2%. Also, the growth was 101% in the assay on UACC-257 melanoma and 83.3% in the assay with M14 melanoma.
